The text below walks through data of PubChem BioAssay (NCATS).

Each structure is given as a SMILES string. Values joined by “and” are separate entries in the source; they are usually repeats but may differ in a detail not shown here. Identical values can stand only once. Unmarked numbers belong to inactive results. Inconclusive results are not listed. Active and inactive are the calls of the source. Unless noted, calls follow the shape of the dose curve; as a rule, active = well fitted curve in the direction sought with a large enough effect; inconclusive = small, poorly fitted or top-dose-only effect, or another doubt; inactive = no such curve, though single readings can be large; an effect the other way counts as inactive or inconclusive.

Assay [1] in a line: Cell Viability - BJ (AID 421; calls by dose curve;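 also: potency is read from the fitted curve at half-maximal effect; cells exposed to compound for 40 hours at 37 °C before readout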). As to conditions: BJ fibroblast viability, qHTS. The essentials:
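Cytotoxicity as drop in intracellular ATP (CellTiter-Glo, 20 min RT) after 40 hr compound exposure of BJ fibroblasts at 37 °C. Titrations scaled between DMSO and 100 uM tamoxifen, Hill-fitted for AC50.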
A general note: Quantitative high-throughput screening tests each substance at several concentrations.

The nature of assay [2]: Cell Viability - HepG2 (AID 433; calls by dose curve;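 also: potency is read from the fitted curve at half-maximal effect; potency for ATP loss meaning cytotoxicity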). As to conditions: qHTS. In a few lines: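 Read-out is luciferase-based quantitation of cellular ATP as a measure of viable HepG2 cells after 40 h treatment at 37 °C. Signal decrease is scaled between DMSO-only and 100 uM tamoxifen controls, with AC50 fitted by the Hill equation.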
Assay [3] can be described thus: Stat Signaling Pathway (AID 446; active = well fitted curve in either direction with a large enough effect, not every such curve was filed as active;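 also: ME-180 cervical cancer cells given 40 pM IL-6 alongside compound; SIE-controlled beta-lactamase reporter measured as 460/530 nm FRET emission ratio; % is scaled to controls: 0 for no effect and ±100 for the full control effect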). The settings on record: ME-180 (cervical carcinoma) SIE beta-lactamase reporter, IL-6 stimulated, 5 h. The essentials:
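FRET read-out (405 nm excitation, 460/530 nm emission) of a beta-lactamase reporter under a STAT-inducible element in ME-180 cervical carcinoma cells. Cells with compound receive 40 pM IL-6 for 5 h. Values are normalised to AC90 stimulation and AC90 JAK-inhibitor controls.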

In assay [4] the target is Glucocorticoid receptor (Homo sapiens) (UniProt P04150). The assay is described as follows: GR-GFP Redistribution (AID 450;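 active = compounds whose dose series gives a full or clear partial fitted curve of increased nuclear translocation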; also: potency is read from the fitted curve at half-maximal effect). As to conditions: U2OS GR-GFP nuclear translocation, laser cytometry, 2 h.
Assay [5] is described as follows: Cell Viability - N2a (AID 540).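 Also: cells exposed to compound for 40 h at 37 °C; nearly all actives have a fitted effect of over 45% in size.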 Also: potency is read from the fitted curve at half-maximal effect.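 As to activity change, negative = cytotoxicity: plate controls were DMSO alone for no effect and tamoxifen control for full effect.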 As to conditions: N2a mouse neuroblastoma cell viability; activity change, negative = cytotoxicity: at 92.2 µM (top of the series). In a few lines:
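Cytotoxicity was scored as loss of cellular ATP in N2a cells, a mouse neuroblastoma line. Compounds are applied in a qHTS concentration series for 40 hr at 37 °C.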

A short description of assay [6]: Cell Viability - NIH 3T3 (AID 541).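 Also: plate controls were DMSO alone for no effect and tamoxifen positive control for full effect; nearly all actives have a fitted effect of over 25% in size.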 The settings on record: NIH 3T3 cell viability, qHTS; at 92.2 µM (top of the series). The essentials:
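Cells seeded at 1000/well, rested 5 hr at 37 °C, then dosed and incubated 40 hr at 37 °C. CellTiter-Glo added, 20 min room temperature, luminescence read. AC50 by Hill fit.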

Assay [7] can be described thus: Cell Viability - HUV-EC-C (AID 542). Also: nearly all actives have a fitted effect of over 35% in size. Also: potency is read from the fitted curve at half-maximal effect. As to activity change, negative = cytotoxicity: % is scaled to controls: 0 for no effect and ±100 for the full control effect. In a few lines: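 Cells were seeded at 1000 per well and incubated 5 hr at 37 °C before compound addition. After 40 hr at 37 °C, CellTiter-Glo reagent was added for 20 min and luminescence read. AC50 values came from Hill-equation modelling.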
Assay [8] in a line: Cell Viability - SH-SY5Y (AID 544). Also: nearly all actives have a fitted effect of over 55% in size. Also: potency is read from the fitted curve at half-maximal effect.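 As to viability change, negative = cytotoxic: 0% = DMSO alone and -100% = 100 µM tamoxifen.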 The settings on record: SH-SY5Y neuroblastoma cell viability; viability change, negative = cytotoxic: at 92.2 µM (top of the series). In a few lines: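 Cells were plated at 1500 per well and allowed 5 hr at 37 °C. Compounds were added across a concentration range and incubated 40 hr at 37 °C. CellTiter-Glo was added for 20 min at room temperature before luminescence reading.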

Assay [9] is described as follows: Cell Viability - Mesenchymal (AID 546).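 Also: cells exposed to compound for 40 hours before reading.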 Also: potency is read from the fitted curve at half-maximal effect.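 As to activity change, negative = cytotoxicity: 0% = DMSO only and -100% = 100 µM tamoxifen.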 As to conditions: mesenchymal cells viability, qHTS; activity change, negative = cytotoxicity: at 91.7 µM (top of the series). The essentials:
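CellTiter-Glo luminescence (intracellular ATP, 20 min room temperature) after 40 hr compound exposure at 37 °C of 1000 glomerulus-derived human kidney mesenchymal cells/well; AC50 values obtained by fitting qHTS concentration-response data to the Hill equation.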

The target in assay [10] is 3',5'-cyclic-AMP phosphodiesterase 4B (Homo sapiens) (UniProt Q07343). Description: qHTS Assay for Inhibitors of PDE-IV (AID 607; active = well fitted activation curve with a large enough effect in the main read-out, with a control signal flat, not every such curve was filed as active; also: % of control where 0% means no effect). In a few lines: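 Cell-based read-out of cAMP via a modified cyclic nucleotide-gated channel and membrane potential dye (535/590 nm) in HEK293 cells expressing PDE4 endogenously. Compounds tested up to 22.9 uM final; 100 uM RO 20-1724 reference.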

The nature of assay [11]: Cellular Toxicity (caspase-3) HepG2 (AID 654). Also: potency is read from the fitted curve at half-maximal effect. In a few lines: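 Caspase 3/7 activation in HepG2 is measured as rising luminescence after a 16 hr treatment at 37 °C. Values are scaled between DMSO basal and 100 uM tamoxifen, and AC50 is fitted with the Hill equation.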
A short description of assay [12]: AP1 Signaling Pathway (AID 357; active = well fitted curve in either direction with a large enough effect, not every such curve was filed as active;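 also: ME-180 reporter cells stimulated with EGF at its EC50 level; % is scaled to controls: 0 for no effect and ±100 for the full control effect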). The essentials: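 Read-out was the 460nm/530nm emission ratio (excitation 405nm) after CCF4 loading for 2.5 hours at room temperature. Cells carried an AP-1-driven beta-lactamase reporter, were stimulated with EC50 EGF plus compound for 5 hours, and AC50 values came from titrations.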
Assay [13] has as its target Mitogen-activated protein kinase 10 (Mus musculus) (UniProt Q61831). The assay is described as follows: JNK3 AlphaScreen Assay (AID 530; active = well fitted curve in either direction with a large enough effect, not every such curve was filed as active;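 also: kinase came from lysate of stimulated human HepG2 cells; signal reports phosphorylation of biotinylated GST-cJun 1-79 at Ser73 with 10 µM ATP; % is scaled to controls: 0 for no effect and ±100 for the full control effect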). The essentials: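 qHTS titrations with 15 min compound pre-incubation before adding ATP (10 uM final). Read-out: AlphaScreen of Ser73-phosphorylated biotin-GST-cJun using HepG2 lysate JNK3 activated by IL-1β and TNFα.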
Assay [14] is described as follows: Cell Viability - Jurkat (AID 426;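 active = dose-dependent loss of cell ATP signal giving a full or clear fitted curve, ranked by lower potency value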;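 also: potency is read from the fitted curve at half-maximal effect; cells exposed to compound for 40 hours at 37 °C before ATP read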). As to conditions: qHTS. In a few lines: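 Cells of the human T-cell leukemia line Jurkat (E6-1) are seeded at 5000 per well, treated with compound across a concentration range for 40 hours at 37 °C, then lysed with CellTiter-Glo; luminescence reports ATP.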
Assay [15] in a line: Cell Viability - Hek293 (AID 427;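 active = compounds whose dose-response curve shows a full or clear partial loss of cell viability, called from curve shape rather than a numeric limit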;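 also: potency is read from the fitted curve at half-maximal effect; cells exposed to compound for 40 hours at 37 °C before reading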). As to conditions: qHTS. In a few lines:
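Luminescent ATP content (CellTiter-Glo, 20 min at room temperature) was measured after a 40 hr, 37 °C compound exposure of HEK293 cells. AC50 values came from Hill-equation fits of qHTS concentration-response data normalized to DMSO and 100 uM tamoxifen.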

The nature of assay [16]: Cell Viability - MRC5 (AID 434; calls by dose curve;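 also: potency is read from the fitted curve at half-maximal effect; potency reflects cytotoxicity seen as loss of intracellular ATP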). As to conditions: MRC5 lung fibroblast viability, qHTS. The essentials: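 AC50 values come from Hill-equation fits of intracellular ATP loss, measured by CellTiter-Glo luminescence. Normal lung fibroblasts (MRC5) had 40 hr compound treatment at 37 C, normalized between DMSO and 100 uM tamoxifen.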
Assay [17] is described as follows: Cell Viability - SK-N-SH (AID 435; calls by dose curve;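 also: potency is read from the fitted curve at half-maximal effect; compound exposure lasted 40 h at 37 °C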). As to conditions: SK-N-SH neuroblastoma cell viability qHTS. In a few lines:
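Luminescent ATP signal served as the viability read-out after 40 hours of compound treatment of human neuroblastoma SK-N-SH cells. Concentration-response data, scaled between DMSO and 100 uM tamoxifen, gave AC50 values by standard Hill modeling.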

Assay [18] in a line: Cell Viability - Renal Proximal Tubule (AID 545). Also: nearly all actives have a fitted effect of over 40% in size. Also: potency is read from the fitted curve at half-maximal effect.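 As to activity change, negative = cytotoxicity: 0% = DMSO only and -100% = 100 µM tamoxifen.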 The settings on record: renal proximal tubule cells viability, primary cells of rat origin; activity change, negative = cytotoxicity: at 91.7 µM (top of the series). The essentials: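 Luminescent ATP signal (CellTiter-Glo) served as the viability read-out after 40 hr compound exposure of freshly isolated rat proximal tubule cells at 37 °C. Concentration-dependent ATP loss was fitted with the Hill equation to give AC50.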

A short description of assay [19]: Cell Viability - H-4-II-E (AID 543). Also: nearly all actives have a fitted effect of over 35% in size. Also: potency is read from the fitted curve at half-maximal effect. In a few lines:
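Cells seeded at 1500 per well and rested 5 hr; compounds added; 40 hr incubation at 37 °C; CellTiter-Glo added, 20 min at room temperature; luminescence read. Hill-equation fits gave AC50.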

Sequence of Glucocorticoid receptor (Homo sapiens) (P04150 whole entry, looked up): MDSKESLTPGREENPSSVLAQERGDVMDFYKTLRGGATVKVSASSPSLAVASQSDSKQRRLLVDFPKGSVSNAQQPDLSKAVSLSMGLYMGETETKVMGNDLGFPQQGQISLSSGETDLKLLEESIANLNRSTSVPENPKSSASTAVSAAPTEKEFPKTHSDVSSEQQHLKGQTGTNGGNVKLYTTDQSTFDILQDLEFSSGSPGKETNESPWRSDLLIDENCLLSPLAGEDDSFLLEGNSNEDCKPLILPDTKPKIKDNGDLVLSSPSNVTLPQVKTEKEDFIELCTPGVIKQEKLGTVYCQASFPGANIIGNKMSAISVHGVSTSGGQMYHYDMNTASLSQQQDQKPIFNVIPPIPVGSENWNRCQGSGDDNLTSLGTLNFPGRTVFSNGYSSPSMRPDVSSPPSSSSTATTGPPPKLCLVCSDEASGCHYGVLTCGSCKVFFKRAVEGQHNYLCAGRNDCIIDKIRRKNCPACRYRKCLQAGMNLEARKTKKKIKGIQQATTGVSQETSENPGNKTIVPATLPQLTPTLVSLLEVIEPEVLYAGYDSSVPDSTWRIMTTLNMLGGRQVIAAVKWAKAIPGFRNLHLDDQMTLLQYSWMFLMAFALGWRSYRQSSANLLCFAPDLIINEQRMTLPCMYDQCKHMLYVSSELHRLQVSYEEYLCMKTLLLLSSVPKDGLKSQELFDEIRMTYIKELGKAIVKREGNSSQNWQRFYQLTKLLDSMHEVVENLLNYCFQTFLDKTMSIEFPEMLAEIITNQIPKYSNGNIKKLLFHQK
Sequence of 3',5'-cyclic-AMP phosphodiesterase 4B (Homo sapiens) (Q07343 whole entry, looked up): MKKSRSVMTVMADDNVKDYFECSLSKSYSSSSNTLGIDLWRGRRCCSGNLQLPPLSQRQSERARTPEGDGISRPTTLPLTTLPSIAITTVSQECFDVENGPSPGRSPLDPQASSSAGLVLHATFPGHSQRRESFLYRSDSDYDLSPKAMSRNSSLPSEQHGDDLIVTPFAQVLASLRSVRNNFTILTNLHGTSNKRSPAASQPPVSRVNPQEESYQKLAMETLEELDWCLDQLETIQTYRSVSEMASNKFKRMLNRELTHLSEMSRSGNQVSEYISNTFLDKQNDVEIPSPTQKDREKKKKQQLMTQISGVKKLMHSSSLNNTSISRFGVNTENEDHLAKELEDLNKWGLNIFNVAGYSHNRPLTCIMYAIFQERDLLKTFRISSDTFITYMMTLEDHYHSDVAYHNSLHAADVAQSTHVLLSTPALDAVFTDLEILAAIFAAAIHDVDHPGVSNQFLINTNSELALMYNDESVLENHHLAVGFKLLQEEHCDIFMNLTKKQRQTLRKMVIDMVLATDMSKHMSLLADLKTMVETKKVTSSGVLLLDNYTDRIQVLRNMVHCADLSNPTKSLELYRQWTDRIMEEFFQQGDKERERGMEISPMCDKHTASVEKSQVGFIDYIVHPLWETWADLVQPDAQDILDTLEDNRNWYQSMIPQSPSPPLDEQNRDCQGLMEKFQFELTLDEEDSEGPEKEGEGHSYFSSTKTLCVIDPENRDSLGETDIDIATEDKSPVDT

Turning to `O=c1cc(-c2ccc(O)cc2)oc2cc(O)cc(O)c12`, the Potency in assay [1] was > 92 µM; in assay [2] it was > 92 µM; in assay [4] it was > 46 µM and > 20.6 µM; in assay [8], 25.1 µM (active). Also, the activity, negative = inhibition in assay [3] (at 17.2 µM (top of the series)) is -101% (active). For the same compound, the Potency entry in assay [5], in assay [7], in assay [9] and in [11] was “inactive” each time. Moreover, the activity change, negative = cytotoxicity in [6] is -105% (active). In assay [10], the result was inactive.
Turning to `CCN1CCC[C@H]1CNC(=O)c1cc(S(N)(=O)=O)ccc1OC`, the compound was classed as inactive in assay [12], in assay [13] and in [10]. Further, the activity, negative = inhibition in assay [3] (at 17.2 µM (top of the series)) was 8.96%. Further, the Potency in assay [4] is > 20.6 µM and > 46 µM.
As for `O=c1c(O)c(-c2ccc(O)cc2)oc2cc(O)cc(O)c12`, the Potency in assay [1], in assay [14], in assay [15], in assay [2], in assay [16] and in [17] was > 92 µM each time. In assay [4], the Potency is > 20.6 µM and > 46 µM. The compound was called inactive in [13] and in assay [10]. Further, the Potency result in assay [5], in [7], in assay [18], in assay [9] and in assay [11] was “inactive” each time.
`COc1cccc(-c2cc(=O)c3ccccc3o2)c1N`: in [4], the Potency was > 46 µM. Moreover, the compound was called inactive in [13] and in assay [10].
`NCCS`: the compound was classed as inactive in [12], in assay [13] and in [10]. In addition, in assay [3] (at 38 µM (top of the series)), the activity, negative = inhibition was -9.49%.
In the case of `O=c1[nH]cnc2c1ncn2[C@H]1CC[C@@H](CO)O1`, the Potency in assay [1], in assay [14], in assay [15], in assay [2], in [16] and in assay [17] was > 92 µM each time. Moreover, the Potency result in [5], in [7], in [19], in assay [8], in assay [18] and in [9] was “inactive” each time. The Potency result in assay [11] is “inactive”. Also, the activity change, negative = cytotoxicity in assay [6] is 6.95%.
As to `CS(=O)c1ccc(-c2nc(-c3ccc(F)cc3)c(-c3ccncc3)[nH]2)cc1` (stereo not given), the Potency in assay [4] is > 46 µM.
As for `CC(C)OC(=O)C(C)(C)Oc1ccc(C(=O)c2ccc(Cl)cc2)cc1`, the call in assay [12] and in assay [10] was inactive. Besides, the Potency in assay [4] was > 46 µM and > 20.6 µM.
Consider `Nc1ncnc2c1ncn2[C@@H]1O[C@@H](CO)[C@H](O)[C@H]1O`, for which the compound was classed as inactive in assay [12], in [13] and in [10]. In assay [3] (at 17.2 µM (top of the series)), the activity, negative = inhibition was -10%. For the same compound, the Potency in assay [4] was > 20.6 µM.
As for `C[N+](C)(C)CC(=O)O`, the compound was called inactive in assay [12], in assay [13] and in assay [10]. Moreover, the activity, negative = inhibition in assay [3] (at 38 µM (top of the series)) was -8.86%.
Consider `CC1=C(/C=C/C(C)=C/C=C/C(C)=C/C(=O)Nc2ccc(O)cc2)C(C)(C)CCC1`, for which the Potency in assay [1] was 30.8 µM (active); in [14], 2.16 µM (active); in assay [2] it was 34.9 µM (active); in [16], 24.7 µM (active); in assay [17], 7.43 µM (active); in [5], 31.6 µM (active). Moreover, the Potency in assay [7] is 31.6 µM (active); in assay [19], 20 µM (active); in [8], 12.6 µM (active); in [18], 20 µM (active); in assay [9], 31.6 µM (active); in assay [11], 31.6 µM (active). For the same compound, the compound was classed as inactive in assay [13]. Besides, the activity change, negative = cytotoxicity in [6] was -85.6% (active).
`COc1ccc(-c2coc3cc(O)ccc3c2=O)cc1`: in assay [4], the Potency was > 46 µM. The outcome in assay [13] was inactive.
On the same counts, the results for `CC(C)[C@H](CO)Nc1nc(Nc2ccc(C(=O)O)c(Cl)c2)c2ncn(C(C)C)c2n1` are > 46 µM and “inactive”.
Consider `CC(=O)O[C@]1(C(C)=O)CC[C@H]2[C@@H]3C=C(Cl)C4=CC(=O)[C@@H]5C[C@@H]5[C@]4(C)[C@H]3CC[C@@]21C`, for which the Potency in assay [1], in assay [2] and in assay [16] was > 92 µM in each case. Moreover, in assay [13], the call was inactive. Also, the activity change, negative = cytotoxicity in assay [6] was -124% (active). Also, the Potency result in [7], in assay [8], in assay [18], in [9] and in assay [11] was “inactive” in each case.
`CCCCCCCCCCCC1=C(O)C(=O)C=C(O)C1=O`: in assay [4], the Potency is > 46 µM. Further, the compound was called inactive in assay [13] and in assay [10].
